We go through 5 molecules from PubChem BioAssay (NCATS).

Inconclusive results are not listed. Active and inactive are the calls of the source. Unless noted, calls follow the shape of the dose curve; as a rule, active = well fitted curve in either direction with a large enough effect (not every such curve was filed as active); inconclusive = small, poorly fitted or top-dose-only effect, or another doubt; inactive = flat fitted curve, though single readings scatter.

The target in assay [1] is Lysosomal acid glucosylceramidase (Homo sapiens) (UniProt P04062). The assay is described as follows: Glucocerebrosidase-p2 (AID 348; in the data active = potency below about 10 µM; also: potency is read from the fitted curve at half-maximal effect). As to conditions: purified GBA, blue fluorogenic substrate, 40 min. The essentials:
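Compounds titrated from 0.6 nM upwards against 0.2 nM enzyme in pH 5.9 citric acid/KH2PO4, taurocholate, tween-20; blue fluorogenic substrate 80 uM, 40 min room temperature, stopped and read Ex 365/Em 440 for AC50.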

The nature of assay [2]: AP1 Signaling Pathway (AID 357).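 Also: ME-180 reporter cells stimulated with EGF at its EC50 level; % is scaled to controls: 0 for no effect and ±100 for the full control effect.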 As to conditions: ME-180 AP-1-bla reporter, EGF-induced, beta-lactamase ratio, 5 h; at 7.69 µM (top of the series) unless noted. The essentials: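 Modulation of EGF-driven AP-1 transcription was assessed with a beta-lactamase reporter in ME-180 cells. Compound and EC50 EGF were co-incubated 5 hours at 37 °C before 2.5-hour CCF4 loading at room temperature and dual-emission reading.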

The target in assay [3] is Cytochrome P450 1A2 (Homo sapiens) (UniProt P05177). The assay is described as follows: p450-cyp1a2 (AID 410; calls by dose curve; also: potency is read from the fitted curve at half-maximal effect;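 as to activity change, negative = inhibition: -100% = full effect of reference inhibitor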). As to conditions: recombinant CYP1A2, luciferin-ME demethylation, luminescence; series mostly up to 57 µM. The essentials:
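Luminescent readout of luciferin formed from Luciferin-ME by human CYP1A2; data normalized against complete inhibition by 57 uM furafylline. Enzyme 20nM, substrate 100uM at Km, 100mM KPO4 buffer, 60 min reaction at room temperature.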

Assay [4] is described as follows: NFAT Signaling Pathway (AID 444).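 Also: carbachol stimulus at about its EC50 of 1 µM final; % is scaled to controls: 0 for no effect and ±100 for the full control effect.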 As to conditions: Jurkat NFAT-bla M1, carbachol, beta-lactamase ratio, 5 h; at 7.69 µM (top of the series) unless noted. Put shortly: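 Jurkat cells with NFAT-driven β-lactamase reporter and co-expressed M1 receptor, stimulated with carbachol (final 1 uM, ~EC50), compound titration, 5 h at 37 °C. CCF4 loaded 1 h at RT; 460/530 nm ratio gave %activity and AC50.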

Assay [5] can be described thus: Stat Signaling Pathway (AID 446).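 Also: ME-180 cervical cancer cells given 40 pM IL-6 alongside compound; SIE-controlled beta-lactamase reporter measured as 460/530 nm FRET emission ratio; % is scaled to controls: 0 for no effect and ±100 for the full control effect.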 Particulars: ME-180 (cervical carcinoma) SIE beta-lactamase reporter, IL-6 stimulated, 5 h; at 7.69 µM (top of the series) unless noted. The essentials:
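ME-180 SIE-bla cells; overnight plating; cpd + IL-6 40 pM, 5 h, 37 C; LiveBLAzer 2.5 h RT; 460/530 nm emission ratio. Normalized to 300 pM IL-6 and 125 nM JAK inhibitor controls.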

For assay [6], the target named is Glucocorticoid receptor (Homo sapiens) (UniProt P04150). The assay is described as follows: GR-GFP Redistribution (AID 450;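 active = compounds whose dose series gives a full or clear partial fitted curve of increased nuclear translocation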; also: potency is read from the fitted curve at half-maximal effect). As to conditions: U2OS GR-GFP nuclear translocation, laser cytometry, 2 h.
Assay [7] shares this target. Briefly: GR-EFC Redistribution (AID 451; calls by dose curve; also: potency is read from the fitted curve at half-maximal effect). As to conditions: CHO-K1 GR-EFC translocation, beta-gal luminescence, 2 h. The essentials: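 CHO-K1 cells expressing nuclear EA and GR-ED fragments of b-gal; compounds titrated up to 46 uM final, 2 h at 37 C. GR nuclear translocation read as complemented b-gal luminescence after 1 h RT detection.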
Assay [8] addresses Mitogen-activated protein kinase 10 (Mus musculus) (UniProt Q61831). Briefly: JNK3 AlphaScreen Assay (AID 530).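 Also: kinase came from lysate of stimulated human HepG2 cells; signal reports phosphorylation of biotinylated GST-cJun 1-79 at Ser73 with 10 µM ATP; % is scaled to controls: 0 for no effect and ±100 for the full control effect.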 Particulars: JNK3 lysate, c-Jun phosphorylation; series mostly up to 57.1 µM. Put shortly:
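Pre-activated (IL-1β/TNFα) JNK3 in HepG2 lysates phosphorylates biotin-GST-cJun(1-79), 10 uM ATP; anti-phospho-cJun(Ser73) AlphaScreen read at room temperature, pH 7.6 Tris buffer. Compounds pre-incubated 15 min as titrations.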
A general note: In Alpha technology, singlet oxygen from a donor bead excites a nearby acceptor bead.

Assay [9] concerns the target Cytochrome P450 3A4 (Homo sapiens) (UniProt P08684). The assay is described as follows: qHTS Assay for Inhibitors and Substrates of Cytochrome P450 3A4 (AID 884; active = well fitted curve in the direction sought with a large enough effect; an effect the other way counts as inactive or inconclusive; also: nearly all actives have a fitted effect of over 50% in size; also: potency is read from the fitted curve at half-maximal effect). As to conditions: recombinant CYP3A4, Luciferin-PPXE luminescence; series mostly up to 57.1 µM. The essentials: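 20 nM human CYP3A4 with 25 uM Luciferin-PPXE (at KM) in 200 mM KPO4, preincubated 10 min with compound; NADPH regeneration started a 60 min RT reaction. Luciferin detected by luminescence, normalized to 57 uM ketoconazole as full inhibition.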
In general terms: Quantitative high-throughput screening tests each substance at several concentrations.

For assay [10] the target is unchanged. The assay is described as follows: qHTS Assay for Activators of Cytochrome P450 3A4 (AID 885; active = well fitted curve in the direction sought with a large enough effect; an effect the other way counts as inactive or inconclusive; also: nearly all actives have a fitted effect of over 65% in size). Particulars: recombinant CYP3A4, Luciferin-PPXE luminescence, 60 min; series mostly up to 57.1 µM. The essentials:
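20nM CYP3A4 + 25uM Luciferin-PPXE (=KM), 200mM KPO4; cpd 10 min RT; NADPH regen, 60 min RT; stop w/ detection buffer, 20 min; luminescence. Normalized to 57 uM ketoconazole.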

Assay [11] is described as follows: Confirmation and Secondary Assay for Modulators of Hemoglobin Beta Chain Splicing at IVS2 654 locus (AID 910; active = well fitted curve in the direction sought with a large enough effect; an effect the other way counts as inactive or inconclusive;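 also: HeLa cells stably carrying EGFP split by mutant beta-globin IVS2-654 intron; % of control where 0% means no effect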). Particulars: HeLa EGFP-654 splicing reporter, GFP fluorescence, 48 h; series mostly up to 38.3 µM. Put shortly: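 HeLa cells stably expressing EGFP interrupted by β-globin IVS2-654 intron, seeded overnight in Opti-MEM/2% FCS, then treated 2 days at 37 °C. Restored splicing read as total peak GFP intensity per well by laser scanning cytometry (488 nm excitation, 500–520 nm emission); 500 nM antisense PNA as control.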

Assay [12] in a line: Confirmation and Secondary Assay for Modulators of Hemoglobin Beta Chain Splicing at IVS2 705 locus (AID 930; active = well fitted curve in the direction sought with a large enough effect; an effect the other way counts as inactive or inconclusive;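 also: HeLa cells stably expressing the EGFP-705 splicing reporter; GFP fluorescence per well restored by corrected splicing of the IVS2-705 intron in EGFP; % of control where 0% means no effect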). As to conditions: HeLa EGFP-705 splicing reporter, GFP fluorescence, 48 h; series mostly up to 38.3 µM. The essentials:
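HeLa IVS2-705 EGFP reporter cells, 500/well, compound 2 d at 37C; correct splicing yields fluorescent EGFP. Control: 500 nM antisense PNA. Read-out: total peak GFP intensity.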

Assay [13] is described as follows: qHTS Assay for Lipid Storage Modulators (AID 1519; calls by dose curve). As to conditions: Drosophila S3 cells, BODIPY lipid droplet/cell ratio, laser cytometry, cells loaded with oleic acid; for activity change, negative = inhibition: at 57.5 µM (top of the series). The essentials:
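Cells seeded at 5,000 per well were treated with compounds over a concentration series and loaded with oleic acid (400 uM, as added). Lipid droplet fluorescence (488 nm excitation, 500-530 nm channel) was read by laser-scanning cytometry and normalized to 20 uM Triacsin C.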

The target of assay [14] is Cytochrome P450 2D6 (Homo sapiens) (UniProt P10635). Briefly: qHTS Assay for Inhibitors and Substrates of Cytochrome P450 2D6 (AID 891; active = well fitted curve in the direction sought with a large enough effect; an effect the other way counts as inactive or inconclusive; also: potency is read from the fitted curve at half-maximal effect; nearly all actives have a fitted effect of over 60% in size). As to conditions: recombinant CYP2D6, luciferin-ME EGE luminescence; series mostly up to 57.1 µM. The essentials: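 Human CYP2D6 (5 nM) with 30 uM Luciferin-ME EGE (at Km) in 100 mM KPO4, compound preincubated 10 min, then NADPH regeneration system for 60 min at room temperature. Luciferin read by luminescence; normalized to 1.43 uM quinidine.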

Assay [15] concerns the target Ubiquitin carboxyl-terminal hydrolase 1 (Homo sapiens) (UniProt O94782). Briefly: Inhibitors of USP1/UAF1: Pilot qHTS (AID 504865; active = well fitted curve in the direction sought with a large enough effect; an effect the other way counts as inactive or inconclusive;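 also: rhodamine fluorescence freed from ubiquitin-rhodamine substrate followed over time; top concentration of the series differs between compounds; % is scaled to controls: 0 for no effect and ±100 for the full control effect; nearly all actives have a fitted effect of over 35% in size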). Particulars: purified USP1/UAF1, Ub-rhodamine cleavage fluorescence; series mostly up to 54.9 µM. Put shortly:
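Kinetic fluorescence assay: 1nM USP1/UAF1, 15 min compound preincubation, then 150nM Ub-Rho; 480/540 nm.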

The target in assay [16] is 3',5'-cyclic-AMP phosphodiesterase 4B (Homo sapiens) (UniProt Q07343). Briefly: qHTS Assay for Inhibitors of PDE-IV (AID 607; active = well fitted activation curve with a large enough effect in the main read-out, with a control signal flat, not every such curve was filed as active; also: % of control where 0% means no effect). Particulars: HEK293 ACTOne CNG channel cells, membrane potential fluorescence; series mostly up to 22.9 µM. Put shortly:
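ACTOne HEK293 cells carry a modified cAMP-gated CNG channel and express endogenous PDE4; plated 1000 cells/well, compounds up to 22.9 uM final. Membrane-potential dye fluorescence (ex 535/em 590) was read; parental cells received 10 uM forskolin + 100 uM RO 20-1724.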

The mark [17] stands for this setting: measured here: cell count channel max response.
[18] abbreviates: measured here: lipid channel max response.

3',5'-cyclic-AMP phosphodiesterase 4B (Homo sapiens), sequence (Q07343 whole entry, looked up): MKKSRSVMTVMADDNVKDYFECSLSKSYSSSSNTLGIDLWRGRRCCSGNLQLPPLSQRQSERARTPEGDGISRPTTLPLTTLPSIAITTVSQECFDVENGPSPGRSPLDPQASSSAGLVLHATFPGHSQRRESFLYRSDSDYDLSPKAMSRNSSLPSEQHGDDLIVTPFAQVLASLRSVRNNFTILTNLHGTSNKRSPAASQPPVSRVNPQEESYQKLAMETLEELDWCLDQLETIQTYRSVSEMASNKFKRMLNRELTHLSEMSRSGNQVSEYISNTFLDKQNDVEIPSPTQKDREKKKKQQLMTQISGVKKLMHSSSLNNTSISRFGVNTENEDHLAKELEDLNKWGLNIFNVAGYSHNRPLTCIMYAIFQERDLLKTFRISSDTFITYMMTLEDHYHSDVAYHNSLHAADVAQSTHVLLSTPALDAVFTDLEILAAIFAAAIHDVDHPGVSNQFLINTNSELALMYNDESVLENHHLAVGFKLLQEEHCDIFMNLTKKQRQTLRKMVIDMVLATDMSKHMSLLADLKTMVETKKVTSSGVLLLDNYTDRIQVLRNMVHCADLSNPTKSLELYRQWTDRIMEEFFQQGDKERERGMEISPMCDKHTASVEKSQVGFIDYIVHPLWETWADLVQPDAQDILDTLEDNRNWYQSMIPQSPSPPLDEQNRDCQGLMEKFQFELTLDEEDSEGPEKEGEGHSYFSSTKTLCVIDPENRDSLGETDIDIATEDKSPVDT
Cytochrome P450 3A4 (Homo sapiens), sequence (P08684 whole entry, looked up): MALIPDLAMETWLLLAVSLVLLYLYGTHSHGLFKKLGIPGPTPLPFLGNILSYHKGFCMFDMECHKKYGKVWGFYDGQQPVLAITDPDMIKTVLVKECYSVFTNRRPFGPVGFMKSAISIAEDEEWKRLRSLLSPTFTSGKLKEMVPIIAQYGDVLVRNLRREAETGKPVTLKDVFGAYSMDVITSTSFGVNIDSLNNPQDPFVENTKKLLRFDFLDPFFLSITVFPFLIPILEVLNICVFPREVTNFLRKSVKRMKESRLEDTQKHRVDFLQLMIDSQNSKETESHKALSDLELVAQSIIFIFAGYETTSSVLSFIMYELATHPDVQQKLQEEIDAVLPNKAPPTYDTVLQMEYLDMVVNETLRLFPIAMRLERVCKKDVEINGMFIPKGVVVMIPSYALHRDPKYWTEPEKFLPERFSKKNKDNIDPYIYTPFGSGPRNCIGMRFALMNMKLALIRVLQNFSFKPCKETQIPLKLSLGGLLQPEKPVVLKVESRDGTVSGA
Glucocorticoid receptor (Homo sapiens), sequence (P04150 whole entry, looked up, the tested form may be a part): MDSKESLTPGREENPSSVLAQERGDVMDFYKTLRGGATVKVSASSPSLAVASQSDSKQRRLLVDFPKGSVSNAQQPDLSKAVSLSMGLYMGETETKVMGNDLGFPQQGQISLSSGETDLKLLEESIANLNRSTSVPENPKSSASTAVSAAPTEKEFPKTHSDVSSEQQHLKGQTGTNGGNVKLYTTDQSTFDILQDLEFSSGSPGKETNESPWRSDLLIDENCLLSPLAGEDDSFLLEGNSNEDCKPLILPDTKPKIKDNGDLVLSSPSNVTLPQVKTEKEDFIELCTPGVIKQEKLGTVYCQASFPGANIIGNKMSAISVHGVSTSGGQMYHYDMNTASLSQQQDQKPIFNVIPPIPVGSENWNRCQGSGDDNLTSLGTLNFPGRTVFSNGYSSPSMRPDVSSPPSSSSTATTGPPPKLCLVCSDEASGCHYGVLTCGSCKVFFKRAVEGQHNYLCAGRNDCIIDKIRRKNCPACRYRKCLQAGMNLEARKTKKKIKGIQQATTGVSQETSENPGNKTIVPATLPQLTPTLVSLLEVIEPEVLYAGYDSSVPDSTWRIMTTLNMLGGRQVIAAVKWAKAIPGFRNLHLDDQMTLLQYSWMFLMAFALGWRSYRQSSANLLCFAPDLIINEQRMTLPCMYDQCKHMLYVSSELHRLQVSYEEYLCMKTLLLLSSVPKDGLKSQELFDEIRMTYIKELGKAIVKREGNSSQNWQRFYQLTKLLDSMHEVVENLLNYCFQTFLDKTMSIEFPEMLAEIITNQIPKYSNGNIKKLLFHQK
Lysosomal acid glucosylceramidase (Homo sapiens), sequence (P04062 whole entry, looked up): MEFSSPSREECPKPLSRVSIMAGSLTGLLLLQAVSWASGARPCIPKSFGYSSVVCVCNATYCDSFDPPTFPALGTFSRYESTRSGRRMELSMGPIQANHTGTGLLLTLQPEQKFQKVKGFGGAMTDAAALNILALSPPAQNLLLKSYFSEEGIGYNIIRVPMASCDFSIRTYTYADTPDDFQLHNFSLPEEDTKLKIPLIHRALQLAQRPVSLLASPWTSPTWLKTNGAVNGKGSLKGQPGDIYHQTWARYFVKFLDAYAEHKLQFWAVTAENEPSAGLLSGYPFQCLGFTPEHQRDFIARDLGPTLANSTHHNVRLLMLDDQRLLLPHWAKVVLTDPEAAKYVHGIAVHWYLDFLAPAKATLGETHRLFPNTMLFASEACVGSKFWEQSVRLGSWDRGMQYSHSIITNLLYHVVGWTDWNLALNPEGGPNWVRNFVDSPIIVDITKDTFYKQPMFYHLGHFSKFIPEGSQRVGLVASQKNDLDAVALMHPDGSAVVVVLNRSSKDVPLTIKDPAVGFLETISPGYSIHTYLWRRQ
Ubiquitin carboxyl-terminal hydrolase 1 (Homo sapiens), sequence (O94782 whole entry, looked up): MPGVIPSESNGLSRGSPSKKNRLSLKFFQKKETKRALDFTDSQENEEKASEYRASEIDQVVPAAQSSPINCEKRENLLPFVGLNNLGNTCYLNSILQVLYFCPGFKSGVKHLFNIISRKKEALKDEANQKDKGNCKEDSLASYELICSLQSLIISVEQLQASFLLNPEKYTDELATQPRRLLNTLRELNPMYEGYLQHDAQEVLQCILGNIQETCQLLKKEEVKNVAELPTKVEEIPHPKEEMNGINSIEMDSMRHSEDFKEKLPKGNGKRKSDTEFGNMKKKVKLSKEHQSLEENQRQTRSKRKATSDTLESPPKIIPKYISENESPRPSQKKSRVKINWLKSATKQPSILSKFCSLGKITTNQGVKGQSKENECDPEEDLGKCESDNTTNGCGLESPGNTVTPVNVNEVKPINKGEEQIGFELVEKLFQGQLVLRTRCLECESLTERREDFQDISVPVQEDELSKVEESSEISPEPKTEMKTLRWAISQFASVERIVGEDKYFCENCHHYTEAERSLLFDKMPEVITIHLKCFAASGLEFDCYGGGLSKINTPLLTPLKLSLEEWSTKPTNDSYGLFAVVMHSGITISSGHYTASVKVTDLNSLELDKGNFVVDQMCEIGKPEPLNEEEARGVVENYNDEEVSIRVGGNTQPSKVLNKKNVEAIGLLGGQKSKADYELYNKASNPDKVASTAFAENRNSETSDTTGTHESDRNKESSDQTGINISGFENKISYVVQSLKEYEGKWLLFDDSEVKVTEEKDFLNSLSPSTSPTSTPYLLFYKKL
Cytochrome P450 1A2 (Homo sapiens), sequence (P05177 whole entry, looked up): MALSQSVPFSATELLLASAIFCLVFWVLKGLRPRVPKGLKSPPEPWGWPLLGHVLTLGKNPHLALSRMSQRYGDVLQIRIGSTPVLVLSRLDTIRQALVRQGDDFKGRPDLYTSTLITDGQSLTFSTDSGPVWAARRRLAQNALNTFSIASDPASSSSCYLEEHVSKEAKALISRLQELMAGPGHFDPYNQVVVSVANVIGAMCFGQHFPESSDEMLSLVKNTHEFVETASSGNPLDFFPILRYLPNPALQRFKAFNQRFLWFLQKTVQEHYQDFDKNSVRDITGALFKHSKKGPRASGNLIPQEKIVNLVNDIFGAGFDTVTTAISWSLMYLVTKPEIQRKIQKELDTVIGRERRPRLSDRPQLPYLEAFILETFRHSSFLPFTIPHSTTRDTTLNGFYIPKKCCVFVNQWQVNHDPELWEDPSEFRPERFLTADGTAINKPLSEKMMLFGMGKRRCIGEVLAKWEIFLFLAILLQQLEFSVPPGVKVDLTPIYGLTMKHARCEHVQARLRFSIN
Cytochrome P450 2D6 (Homo sapiens), sequence (P10635 whole entry, looked up): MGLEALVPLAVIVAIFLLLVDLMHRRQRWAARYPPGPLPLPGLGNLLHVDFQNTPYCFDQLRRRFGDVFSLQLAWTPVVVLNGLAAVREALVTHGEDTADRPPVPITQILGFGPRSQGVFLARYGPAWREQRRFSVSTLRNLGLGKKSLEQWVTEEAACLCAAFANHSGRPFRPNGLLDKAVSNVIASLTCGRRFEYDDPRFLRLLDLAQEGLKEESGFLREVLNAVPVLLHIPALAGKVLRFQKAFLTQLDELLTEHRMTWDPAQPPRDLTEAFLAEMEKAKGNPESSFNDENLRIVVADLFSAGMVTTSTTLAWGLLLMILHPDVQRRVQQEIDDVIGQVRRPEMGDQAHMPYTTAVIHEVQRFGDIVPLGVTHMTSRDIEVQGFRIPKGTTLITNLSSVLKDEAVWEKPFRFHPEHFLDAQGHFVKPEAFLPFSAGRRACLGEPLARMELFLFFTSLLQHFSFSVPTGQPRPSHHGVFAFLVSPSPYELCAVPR

On to `COCCNc1nc(-c2cccc(OC)c2)nc2ccccc12`, for which the Potency in assay [1] is > 11.4 µM (inactive); in assay [3], 0.2 µM (active); in [6], > 46 µM (inactive); in assay [7], > 46 µM (inactive); in assay [9] it was 5.01 µM (active). Moreover, the activity change, negative = inhibition in assay [2] was -3.79% (inactive); in assay [4], 0.846% (inactive); in assay [13] it was -5.01% (inactive). Further, the activity, negative = inhibition in assay [5] was -13.7% (inactive). The Potency entry in assay [8], in [10] and in assay [11] was “inactive” each time. For the same molecule, the molecule was called inactive in [12]. Further, the max response in [13] (setting [17]) is 5.13%; in assay [13] (setting [18]) it was -0.48%.
For the molecule `CN(C)Cc1ccccc1-c1nc(N(C)Cc2ccco2)c2ccccc2n1`, the Potency in [1] was > 11.4 µM (inactive); in assay [3], 0.794 µM (active); in assay [6], > 46 µM (inactive); in assay [7], > 46 µM (inactive); in assay [14], 0.794 µM (active). In addition, the activity change, negative = inhibition in [2] is 9.21% (inactive); in assay [4], -18.4% (inactive); in [13], 6.11% (inactive). Besides, the activity, negative = inhibition in assay [5] was 3.87% (inactive). In addition, the Potency result in assay [8], in assay [10], in assay [11] and in [15] was “inactive” throughout. For the same molecule, the molecule was classed as inactive in assay [12]. Besides, the max response in assay [13] (setting [17]) came out at 17.4%; in [13] (setting [18]), 24.7%.
For the molecule `Cn1cccc1C(=O)N1CCC2(CCN(C(=O)Nc3ccccc3)CC2)CC1`, the values for the Potency in assay [1] and in [7] were > 11.4 µM (inactive) and > 46 µM (inactive), respectively. The activity change, negative = inhibition in [2] was -3.67% (inactive); in assay [4] it was 5.41% (inactive); in [13], 5.15% (inactive). In addition, the Potency entry in [3], in assay [8], in [16] and in [9] was “inactive” throughout. Further, the activity, negative = inhibition in assay [5] is -8.38% (inactive). Moreover, the max response in assay [13] (setting [17]) was 0.66%; in assay [13] (setting [18]), 6.81%.
`CN(C)c1ccc(-c2cc(NCc3cccnc3)ncn2)cc1`: the Potency was > 11.4 µM (inactive) in assay [1]; 0.398 µM (active) in [3]; > 46 µM (inactive) in assay [6]; > 46 µM (inactive) in assay [7]; 3.16 µM (active) in assay [9]. In addition, the activity change, negative = inhibition is -9.72% (inactive) in assay [2], 5.75% (inactive) in [4] and 7.63% (inactive) in assay [13]. Further, the activity, negative = inhibition in assay [5] is 0.912% (inactive). The Potency result in [8], in assay [16], in [10], in assay [11] and in assay [15] was “inactive” throughout. Besides, in assay [12], the result was inactive. Besides, the max response was 14.7% in assay [13] (setting [17]) and 22.6% in assay [13] (setting [18]).
On to `CNc1ncnc2ccc(-c3ccccc3OC)cc12`, for which the Potency in assay [1] is > 11.4 µM (inactive); in assay [3], 2.51 µM (active); in assay [6] it was > 46 µM (inactive); in [7], > 46 µM (inactive). For the same molecule, the activity change, negative = inhibition was 0.353% (inactive) in [2], 15.1% (inactive) in [4] and 1.03% (inactive) in assay [13]. In addition, in assay [5], the activity, negative = inhibition was -15.7% (inactive). The Potency entry in assay [8], in assay [16], in [10], in assay [11] and in [15] was “inactive” throughout. Moreover, the max response in assay [13] (setting [17]) was found to be 0.392%; in assay [13] (setting [18]), 0.542%.
